Consider 10 compounds from PubChem BioAssay (EPA / NIEHS).

Each structure is given as a SMILES string. Records with an inconclusive call do not appear. Calls of active or inactive are those of the source. The calls were made as follows: active = hit-call score of the fitted dose curve at least 0.9, where 1 is the maximum; inconclusive = response in the unintended direction; inactive = score below 0.9.

D(1A) dopamine receptor (Homo sapiens), sequence (P21728 whole entry, looked up): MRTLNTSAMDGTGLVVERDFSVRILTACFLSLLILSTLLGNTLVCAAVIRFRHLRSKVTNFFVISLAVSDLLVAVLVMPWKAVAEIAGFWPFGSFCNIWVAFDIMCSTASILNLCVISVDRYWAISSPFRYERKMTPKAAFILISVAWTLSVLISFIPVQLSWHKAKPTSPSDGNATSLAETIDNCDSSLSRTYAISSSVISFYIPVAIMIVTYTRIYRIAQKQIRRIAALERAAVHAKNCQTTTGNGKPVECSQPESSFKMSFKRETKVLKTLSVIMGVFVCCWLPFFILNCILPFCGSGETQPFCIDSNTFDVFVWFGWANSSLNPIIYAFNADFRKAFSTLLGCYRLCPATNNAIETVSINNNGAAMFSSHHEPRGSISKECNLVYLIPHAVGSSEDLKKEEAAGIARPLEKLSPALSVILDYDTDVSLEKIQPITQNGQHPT

The experiment deals with D(1A) dopamine receptor (Homo sapiens) (UniProt P21728). Briefly: NVS_GPCR_hDRD1: NovaScreen (NVS) G Protein-Coupled Receptor Assay for human Dopamine Receptor D1 (DRD1) (AID 2283269). The protocol:
NVS_GPCR_hDRD1 is a biochemical, single-readout assay that uses extracted gene-proteins from HEK293 in a cell-free assay. Measurements were taken 1 hour after chemical dosing in a 96-well plate.NVS_GPCR_hDRD1 is one of one assay component(s) measured or calculated from the NVS_GPCR_hDRD1 assay. It is designed to make measurements of radioligand binding, a form of binding reporter, as detected with scintillation counting signals by Filter-based radiodetection technology.Data from the assay component NVS_GPCR_hDRD1 was analyzed into 1 assay endpoint. This assay endpoint, NVS_GPCR_hDRD1, was analyzed in the positive analysis fitting direction relative to DMSO as the negative control and baseline of activity. Using a type of binding reporter, loss-of-signal activity can be used to understand changes in the binding as they relate to the gene DRD1. Furthermore, this assay endpoint can be referred to as a primary readout, because the performed assay has only produced 1 assay endpoint. To generalize the intended target to other relatable targets, this assay endpoint is annotated to the gpcr intended target family, where the subfamily is rhodopsin-like receptor.
Binding assays used specific radioligands (tritiated, iodinated) with non-radioactive competitive displacement ligands in agonist or antagonist protocols (as indicated) and various reference compounds and inhibitors to titrate specific binding to receptors and transporters. Most enzyme assays (CYPs, kinases, phosphatases, proteases, HDACs) used recombinant protein and specific substrates (fluorescence mostly, some colorimetric and radioactive) and inhibitors, followed by a biochemical separation of substrate and product. All assays for the biochemical HTS were initially run in duplicate at a single concentration (10 uM for CYP450 assays and 25 uM for all others). […] Each assay was run with positive and negative controls, and concurrent controls on every plate. The follow-up (secondary) screen tested active chemical-pairs in concentration series, as well as a few additional assays not tested in the primary screen, some selected negative inactives, and several cases re-run in the concentration series for confirmatory purposes.
The term AC50 denotes the concentration at which the activity in the assay is half-maximal. With `CCN(Cc1cccnc1)C(=O)c1cccc(Cl)c1[C@]1(C)C(=O)N(Cc2ccc(OC)cc2OC)c2ccc(Cl)cc21`, the AC50 is 2.53 µM (active).

Consider `O=c1[nH]sc2ccccc12`, for which the concentration at half-maximal activity (AC50) was 6.83 µM (active).

Consider `CCN(CC)C(=O)c1cc(S(=O)(=O)Cc2ccccc2)c(N2CCC(c3ccccc3)CC2)cc1N(CC)CCN(C)C`, for which the concentration at half-maximal activity (AC50) is 5.59 µM (active).

Take `Cc1cc(F)ccc1-c1cc(N2CC[C@@H](O)[C@H]2CO)ncc1N(C)C(=O)C(C)(C)c1cc(C(F)(F)F)cc(C(F)(F)F)c1`: the AC50 is 5.89 µM (active).

As to `CN(C)C(=O)C1(N2CCCCC2)CCN(CC[C@@]2(c3ccc(Cl)c(Cl)c3)CN(C(=O)c3ccccc3)CCO2)CC1`, the AC50 was 23.6 µM (active).

As to `COc1ccc2cc(S(=O)(=O)N[C@H](CC(=O)N[C@H](Cc3ccc(CN4[C@H](C)CCC[C@@H]4C)cc3)C(=O)N(C)C(C)C)c3ccc4c(c3)OCO4)ccc2c1`, the AC50 is 30.2 µM (active).

Consider `CC1(C)NC(=O)N(c2ccc([N+](=O)[O-])c(C(F)(F)F)c2)C1=O`, for which the compound was classed as inactive.

Take `CCCCCCCCCCCC[N+](C)(C)C`: the concentration at half-maximal activity (AC50) was 16.1 µM (active).

With `NCc1cccc(C2CCN(C(=O)c3ccc(C#Cc4ccccc4F)o3)CC2)c1`, the half-maximal activity concentration (AC50) was 5.14 µM (active).

Regarding `CCOC(=O)O[C@H](C)OC(=O)c1ccc2c(c1)cc(C(=O)NC1CCN(C(C)C)CC1)n2Cc1cc(-c2ccc(Cl)s2)on1`, the concentration at half-maximal activity (AC50) was 1.75 µM (active).
